# Unmarked numbers belong to inactive results. Inconclusive results are not listed. Calls of active or inactive are those of the source. Unless noted, calls follow the shape of the dose curve; as a rule, active = well fitted curve in the direction sought with a large enough effect; inconclusive = small, poorly fitted or top-dose-only effect, or another doubt; inactive = no such curve, though single readings can be large; an effect the other way counts as inactive or inconclusive.
# Columns and labels:
# [1] = target: Lysosomal acid glucosylceramidase (Homo sapiens) (UniProt P04062); test: Glucocerebrosidase-p2 (AID 348; in the data active = potency below about 10 µM; also: potency is read from the fitted curve at half-maximal effect); details: purified GBA, blue fluorogenic substrate, 40 min
# Lysosomal acid glucosylceramidase (Homo sapiens), sequence (P04062 whole entry, looked up): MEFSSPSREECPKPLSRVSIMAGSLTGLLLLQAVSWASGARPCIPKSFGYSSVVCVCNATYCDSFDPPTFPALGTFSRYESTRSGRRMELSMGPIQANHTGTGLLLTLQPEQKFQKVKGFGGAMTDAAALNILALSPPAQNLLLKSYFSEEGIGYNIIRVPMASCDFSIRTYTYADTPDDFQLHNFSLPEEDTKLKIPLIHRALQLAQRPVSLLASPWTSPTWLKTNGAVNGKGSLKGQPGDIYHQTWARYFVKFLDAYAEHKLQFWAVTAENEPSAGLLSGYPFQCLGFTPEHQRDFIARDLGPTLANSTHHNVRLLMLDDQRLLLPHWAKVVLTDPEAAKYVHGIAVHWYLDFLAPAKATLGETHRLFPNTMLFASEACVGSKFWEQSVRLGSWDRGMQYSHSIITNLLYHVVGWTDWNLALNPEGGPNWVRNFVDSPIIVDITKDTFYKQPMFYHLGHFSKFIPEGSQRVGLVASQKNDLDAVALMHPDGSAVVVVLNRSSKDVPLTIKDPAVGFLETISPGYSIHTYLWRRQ
# Method in brief: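 Compounds titrated from 0.6 nM upwards against 0.2 nM enzyme in pH 5.9 citric acid/KH2PO4, taurocholate, tween-20; blue fluorogenic substrate 80 uM, 40 min room temperature, stopped and read Ex 365/Em 440 for AC50.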
# [2] = AP1 Signaling Pathway (AID 357; active = well fitted curve in either direction with a large enough effect, not every such curve was filed as active;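 also: ME-180 reporter cells stimulated with EGF at its EC50 level; % is scaled to controls: 0 for no effect and ±100 for the full control effect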); details: ME-180 (cervical carcinoma) AP-1-bla reporter, EGF-induced, beta-lactamase ratio, 5 h; at 7.69 µM (top of the series) unless noted
# Method in brief: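 Modulation of EGF-driven AP-1 transcription was assessed with a beta-lactamase reporter in ME-180 cells. Compound and EC50 EGF were co-incubated 5 hours at 37 °C before 2.5-hour CCF4 loading at room temperature and dual-emission reading.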
# [3] = target: Cytochrome P450 1A2 (Homo sapiens) (UniProt P05177); test: p450-cyp1a2 (AID 410; calls by dose curve; also: potency is read from the fitted curve at half-maximal effect); details: recombinant CYP1A2, luciferin-ME demethylation, luminescence; series mostly up to 57 µM
# Cytochrome P450 1A2 (Homo sapiens), sequence (P05177 whole entry, looked up): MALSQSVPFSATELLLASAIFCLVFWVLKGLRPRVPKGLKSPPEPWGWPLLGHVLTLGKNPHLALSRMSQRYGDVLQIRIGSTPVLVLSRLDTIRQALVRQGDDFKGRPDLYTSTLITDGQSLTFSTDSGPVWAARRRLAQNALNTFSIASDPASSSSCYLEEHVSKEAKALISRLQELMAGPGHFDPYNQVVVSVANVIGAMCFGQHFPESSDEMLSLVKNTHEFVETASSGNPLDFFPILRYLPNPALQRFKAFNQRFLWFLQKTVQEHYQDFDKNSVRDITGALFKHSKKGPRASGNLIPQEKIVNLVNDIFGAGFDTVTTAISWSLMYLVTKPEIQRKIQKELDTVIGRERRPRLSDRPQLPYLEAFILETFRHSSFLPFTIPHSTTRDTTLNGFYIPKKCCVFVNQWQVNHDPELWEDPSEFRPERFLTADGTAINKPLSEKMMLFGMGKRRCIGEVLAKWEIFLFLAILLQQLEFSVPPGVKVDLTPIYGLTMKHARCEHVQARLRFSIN
# Method in brief: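 Human CYP1A2 (20nM) demethylated Luciferin-ME at its Km (100uM) in 100mM KPO4. After 10 min compound preincubation, NADPH regeneration ran the reaction 60 min at room temperature. Luciferin was read by luminescence, normalized to 57 uM furafylline.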
# [4] = NFAT Signaling Pathway (AID 444; active = well fitted curve in either direction with a large enough effect, not every such curve was filed as active;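 also: carbachol stimulus at about its EC50 of 1 µM final; % is scaled to controls: 0 for no effect and ±100 for the full control effect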); details: Jurkat NFAT-bla M1, carbachol, beta-lactamase ratio, 5 h; at 7.69 µM (top of the series) unless noted
# Method in brief: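 Jurkat cells carrying an NFAT-driven β-lactamase reporter and co-transfected muscarinic M1 receptor were treated with compound plus carbachol (1 uM final, an EC50 level) for 5 h at 37 °C. CCF4 loading followed for 1 h at RT; 460/530 nm ratio gave %activity.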
# [5] = target: Dual specificity protein kinase CLK4 (Homo sapiens) (UniProt Q9HAZ1); test: qHTS Assay for Inhibitors of CDC-like Kinase 4 (ADP-FP Assay) (AID 1795); details: Transcreener ADP fluorescence polarization; series mostly up to 50 µM; also: nearly all actives have a fitted effect of over 60% in size; also: potency is read from the fitted curve at half-maximal effect
# Dual specificity protein kinase CLK4 (Homo sapiens), sequence (Q9HAZ1 whole entry, looked up): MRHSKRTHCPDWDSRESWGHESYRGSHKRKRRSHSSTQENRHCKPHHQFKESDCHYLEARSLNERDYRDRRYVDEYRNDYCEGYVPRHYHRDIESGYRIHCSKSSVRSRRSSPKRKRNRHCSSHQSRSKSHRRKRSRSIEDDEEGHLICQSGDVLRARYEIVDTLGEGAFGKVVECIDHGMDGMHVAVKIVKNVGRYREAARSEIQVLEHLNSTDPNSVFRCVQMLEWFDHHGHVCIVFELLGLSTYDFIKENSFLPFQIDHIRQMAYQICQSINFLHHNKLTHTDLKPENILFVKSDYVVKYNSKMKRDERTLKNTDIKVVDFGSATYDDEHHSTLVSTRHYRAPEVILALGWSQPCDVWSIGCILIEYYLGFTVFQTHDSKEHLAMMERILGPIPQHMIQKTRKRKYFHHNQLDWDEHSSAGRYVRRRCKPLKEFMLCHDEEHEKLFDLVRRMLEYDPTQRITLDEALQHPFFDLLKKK
# Method in brief: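 FP readout: Orange Transcreener ADP2 tracer (4 nM) plus ADP antibody, read after 30 min at room temperature. Kinase step: 6.25 nM Clk4, 100 uM RS peptide, 1 uM ATP, pH 7.5, 1 h.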
# [6] = target: Cytochrome P450 3A4 (Homo sapiens) (UniProt P08684); test: qHTS Assay for Inhibitors and Substrates of Cytochrome P450 3A4 (AID 884); details: recombinant CYP3A4, Luciferin-PPXE luminescence; series mostly up to 57.1 µM; also: potency is read from the fitted curve at half-maximal effect; nearly all actives have a fitted effect of over 50% in size
# Cytochrome P450 3A4 (Homo sapiens), sequence (P08684 whole entry, looked up): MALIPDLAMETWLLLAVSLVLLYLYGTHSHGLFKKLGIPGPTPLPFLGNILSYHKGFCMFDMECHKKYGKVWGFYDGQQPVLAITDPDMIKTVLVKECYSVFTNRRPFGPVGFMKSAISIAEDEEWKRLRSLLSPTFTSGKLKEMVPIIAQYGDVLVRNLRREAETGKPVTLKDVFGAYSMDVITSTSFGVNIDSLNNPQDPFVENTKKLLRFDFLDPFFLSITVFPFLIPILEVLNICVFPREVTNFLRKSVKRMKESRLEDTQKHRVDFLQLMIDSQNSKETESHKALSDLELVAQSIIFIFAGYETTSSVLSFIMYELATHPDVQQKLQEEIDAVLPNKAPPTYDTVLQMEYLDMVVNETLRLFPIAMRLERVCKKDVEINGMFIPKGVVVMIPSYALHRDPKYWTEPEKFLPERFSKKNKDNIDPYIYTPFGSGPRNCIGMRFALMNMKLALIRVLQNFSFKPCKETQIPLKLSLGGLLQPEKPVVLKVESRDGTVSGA
# Method in brief: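 20 nM human CYP3A4 with 25 uM Luciferin-PPXE (at KM) in 200 mM KPO4, preincubated 10 min with compound; NADPH regeneration started a 60 min RT reaction. Luciferin detected by luminescence, normalized to 57 uM ketoconazole as full inhibition.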
# [7] = target: Cytochrome P450 3A4 (Homo sapiens) (UniProt P08684); test: qHTS Assay for Activators of Cytochrome P450 3A4 (AID 885); details: recombinant CYP3A4, Luciferin-PPXE luminescence, 60 min; series mostly up to 57.1 µM; also: nearly all actives have a fitted effect of over 65% in size
# Method in brief: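 Signal was normalized against complete inhibition by 57 uM ketoconazole. The reaction used 20nM CYP3A4 with 25uM Luciferin-PPXE, 10-min compound preincubation and a 60-min NADPH-supported step at RT.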
# [8] = target: 3',5'-cyclic-AMP phosphodiesterase 4B (Homo sapiens) (UniProt Q07343); test: qHTS Assay for Inhibitors of PDE-IV (AID 607; active = well fitted activation curve with a large enough effect in the main read-out, with a control signal flat, not every such curve was filed as active; also: % of control where 0% means no effect); details: HEK293 ACTOne CNG channel cells, membrane potential fluorescence; series mostly up to 22.9 µM
# 3',5'-cyclic-AMP phosphodiesterase 4B (Homo sapiens), sequence (Q07343 whole entry, looked up): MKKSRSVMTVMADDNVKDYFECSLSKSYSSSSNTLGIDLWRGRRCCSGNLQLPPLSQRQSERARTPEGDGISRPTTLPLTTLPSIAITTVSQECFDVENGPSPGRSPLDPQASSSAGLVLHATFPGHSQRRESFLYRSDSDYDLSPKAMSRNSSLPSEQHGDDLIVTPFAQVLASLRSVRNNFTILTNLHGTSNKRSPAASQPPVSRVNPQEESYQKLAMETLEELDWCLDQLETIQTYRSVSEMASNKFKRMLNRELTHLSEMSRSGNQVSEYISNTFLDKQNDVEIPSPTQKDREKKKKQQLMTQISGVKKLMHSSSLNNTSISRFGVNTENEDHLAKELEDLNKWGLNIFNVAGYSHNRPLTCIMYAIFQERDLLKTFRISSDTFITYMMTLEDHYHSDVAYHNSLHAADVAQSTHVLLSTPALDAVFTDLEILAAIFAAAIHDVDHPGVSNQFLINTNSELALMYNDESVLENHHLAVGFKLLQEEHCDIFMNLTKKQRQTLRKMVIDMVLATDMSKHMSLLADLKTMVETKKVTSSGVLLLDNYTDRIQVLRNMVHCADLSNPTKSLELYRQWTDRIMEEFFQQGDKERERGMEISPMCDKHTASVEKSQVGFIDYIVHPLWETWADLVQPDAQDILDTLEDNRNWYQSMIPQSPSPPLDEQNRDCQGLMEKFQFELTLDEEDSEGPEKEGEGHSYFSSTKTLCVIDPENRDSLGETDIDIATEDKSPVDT
# Method in brief: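 Cell-based read-out of cAMP via a modified cyclic nucleotide-gated channel and membrane potential dye (535/590 nm) in HEK293 cells expressing PDE4 endogenously. Compounds tested up to 22.9 uM final; 100 uM RO 20-1724 reference.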
# [9] = target: Cytochrome P450 2C19 (Homo sapiens) (UniProt P33261); test: qHTS Assay for Inhibitors and Substrates of Cytochrome P450 2C19 (AID 899); details: recombinant CYP2C19, luciferin-H EGE luminescence; series mostly up to 57.1 µM; also: potency is read from the fitted curve at half-maximal effect; nearly all actives have a fitted effect of over 60% in size
# Cytochrome P450 2C19 (Homo sapiens), sequence (P33261 whole entry, looked up): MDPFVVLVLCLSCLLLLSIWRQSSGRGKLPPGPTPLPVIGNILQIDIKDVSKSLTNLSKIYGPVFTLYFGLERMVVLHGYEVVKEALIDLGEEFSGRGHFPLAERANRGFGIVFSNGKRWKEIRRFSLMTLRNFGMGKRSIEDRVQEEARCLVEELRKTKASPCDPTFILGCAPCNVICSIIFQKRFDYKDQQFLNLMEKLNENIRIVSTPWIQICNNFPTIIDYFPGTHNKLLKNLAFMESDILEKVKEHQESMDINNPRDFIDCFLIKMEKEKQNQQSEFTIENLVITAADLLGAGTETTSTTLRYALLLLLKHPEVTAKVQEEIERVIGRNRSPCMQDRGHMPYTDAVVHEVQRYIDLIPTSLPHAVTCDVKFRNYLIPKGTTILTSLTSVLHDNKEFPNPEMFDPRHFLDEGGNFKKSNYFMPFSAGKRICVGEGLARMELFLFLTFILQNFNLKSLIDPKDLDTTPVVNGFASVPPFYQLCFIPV
# Method in brief: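 NADPH-dependent conversion of Luciferin-H EGE (10uM, at KM) by 5nM enzyme in 50mM KPO4, 60 min at 37C following 10 min compound preincubation. Stopped with luciferin detection buffer; luminescence read after 20 min.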
# [10] = target: Cytochrome P450 2C9 (Homo sapiens) (UniProt P11712); test: qHTS for inhibitors of CYP2C9 against the NCATS DSHEA and TCM libraries (AID 1919973); details: recombinant CYP2C9 enzyme activity, luminescence; series mostly up to 34.1 µM;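 also: luminogenic pro-luciferin CYP2C9 substrate turned into luciferin with NADPH regeneration; % is scaled to controls: 0 for no effect and ±100 for the full control effect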
# Cytochrome P450 2C9 (Homo sapiens), sequence (P11712 whole entry, looked up): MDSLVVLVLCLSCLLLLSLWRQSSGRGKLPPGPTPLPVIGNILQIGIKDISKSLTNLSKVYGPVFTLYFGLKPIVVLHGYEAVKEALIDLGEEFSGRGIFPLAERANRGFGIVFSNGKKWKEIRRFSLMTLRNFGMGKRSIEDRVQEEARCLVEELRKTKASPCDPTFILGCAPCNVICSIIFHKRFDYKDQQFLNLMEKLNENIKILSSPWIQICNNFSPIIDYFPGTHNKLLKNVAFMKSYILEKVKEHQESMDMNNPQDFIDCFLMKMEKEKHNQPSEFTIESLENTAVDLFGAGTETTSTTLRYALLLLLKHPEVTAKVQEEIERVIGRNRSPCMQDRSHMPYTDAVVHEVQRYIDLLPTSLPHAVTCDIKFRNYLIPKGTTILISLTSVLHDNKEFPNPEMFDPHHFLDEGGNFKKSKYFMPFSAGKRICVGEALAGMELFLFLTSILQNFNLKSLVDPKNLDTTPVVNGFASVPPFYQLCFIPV
# Method in brief: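 Luminescent P450-Glo readout. Enzyme plus pro-luciferin substrate in manufacturer buffer (typically 100 mM KPO4); 15 min RT preincubation; 1x NADPH regenerating system, 30-45 min RT in the dark; detection reagent 30 min.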
# [11] = target: Cytochrome P450 1A2 (Homo sapiens) (UniProt P05177); test: qHTS for inhibitors of CYPIA2 against the NCATS DSHEA and TCM libraries (AID 1919976); details: recombinant CYP1A2 enzyme activity, luminescence; series mostly up to 37 µM;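 also: light from luciferin formed by CYP1A2 from a pro-luciferin substrate; % is scaled to controls: 0 for no effect and ±100 for the full control effect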
# Method in brief: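 Human CYP1A2 with its pro-luciferin substrate in supplier buffer (typically 100 mM KPO4) was pre-incubated with compounds 15 min at RT. Reaction was started with 1x NADPH regeneration solution and run 30-45 min at RT in the dark, then luminescence was read after P450-Glo detection reagent (30 min RT).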
structure (smiles),measurement,setting,value
CN1CCN(c2ncc3nc(-c4cn(C)c5ccccc45)c(=O)n(C[C@H]4CCCO4)c3n2)CC1,Potency,[1],> 11.4 µM
same,"activity change, negative = inhibition",[2],-8.04%
same,Potency,[3],6.31 µM (active)
same,"activity change, negative = inhibition",[4],3.64%
same,Potency,[5],inactive
Cc1ccccc1-c1nc(Nc2ccncc2)c2ccccc2n1,"activity change, negative = inhibition",[2],-17.3%
same,Potency,[3],0.794 µM (active)
same,"activity change, negative = inhibition",[4],6.78%
same,Potency,[6],6.31 µM (active)
same,outcome,[7],inactive
same,Potency,[5],inactive
O=c1c(CCc2ccccc2)nc2cncnc2n1Cc1ccccc1,Potency,[1],> 11.4 µM
same,"activity change, negative = inhibition",[4],-4.57%
same,Potency,[5],inactive
Cc1cnc(CNc2ncnc3ccc(-c4ccc(N(C)C)cc4)cc23)cn1,Potency,[1],> 11.4 µM
same,Potency,[3],1 µM (active)
same,"activity change, negative = inhibition",[4],5.72%
same,outcome,[7],inactive
COc1ccc2[nH]cc(CCNc3ncncc3-c3ccccc3C)c2c1,Potency,[1],> 11.4 µM
same,Potency,[3],0.631 µM (active)
same,"activity change, negative = inhibition",[4],7.13%
same,Potency,[8],inactive
same,Potency,[6],0.316 µM (active)
same,outcome,[7],inactive
same,Potency,[9],0.0501 µM (active)
CN(C)c1ccc(-c2cc(N(C)Cc3ccco3)ncn2)cc1,"activity change, negative = inhibition",[2],-23.1%
same,Potency,[3],0.316 µM (active)
same,"activity change, negative = inhibition",[4],3.68%
same,Potency,[8],inactive
same,outcome,[7],inactive
same,Potency,[5],inactive
COc1ccc(-c2nc3cnc(N4CCOCC4)nc3n(-c3ccc(OC)cc3)c2=O)cc1,Potency,[1],> 11.4 µM
same,"activity change, negative = inhibition",[2],-5.89%
same,Potency,[3],10 µM (active)
CN(Cc1ccco1)c1ncnc2ccc(-c3cccc(NS(C)(=O)=O)c3)cc12,Potency,[1],> 11.4 µM
same,Potency,[3],0.398 µM (active)
same,"activity change, negative = inhibition",[4],14.3%
same,Potency,[6],5.01 µM (active)
same,outcome,[7],inactive
same,Potency,[9],7.94 µM (active)
same,Potency,[5],7.94 µM (active)
CC(C)=CCCC(C)=CCCC(C)=CCCC=C(C)CCC=C(C)CCC=C(C)C,Potency,[10],inactive
COc1cccc(Nc2ncc3nc(-c4cccs4)c(=O)n(C[C@H]4CCCO4)c3n2)c1,"activity change, negative = inhibition",[4],-15.5%
same,Potency,[8],inactive
Cc1cnc(CNc2ncnc3ccc(-c4ccccc4Cl)cc23)cn1,Potency,[1],> 11.4 µM
same,"activity change, negative = inhibition",[2],14.6%
same,Potency,[3],6.31 µM (active)
same,"activity change, negative = inhibition",[4],7.91%
same,Potency,[6],2.51 µM (active)
same,outcome,[7],inactive
COc1ccccc1-c1nc(NC2CC2)c2ccccc2n1,"activity change, negative = inhibition",[2],-2.64%
same,Potency,[3],0.316 µM (active)
same,"activity change, negative = inhibition",[4],-13.9%
same,outcome,[7],inactive
COc1ccc2[nH]cc(CCNc3ncnc4ccc(-c5cccc(C#N)c5)cc34)c2c1,Potency,[1],> 11.4 µM
same,Potency,[3],2.51 µM (active)
same,Potency,[6],2.51 µM (active)
same,outcome,[7],inactive
same,Potency,[9],7.94 µM (active)
CC(=O)OC1CC2CCC1(C)C2(C)C (stereo not given),Potency,[11],inactive
CN(Cc1ccco1)c1nc(-c2ccccc2C(F)(F)F)nc2ccccc12,Potency,[1],> 11.4 µM
same,"activity change, negative = inhibition",[2],23.8%
same,Potency,[3],2 µM (active)
same,outcome,[7],inactive
same,Potency,[9],7.94 µM (active)
same,Potency,[5],inactive
COc1ccccc1CNc1ncnc2ccc(-c3cccc(NS(C)(=O)=O)c3)cc12,Potency,[1],> 11.4 µM
same,Potency,[3],3.98 µM (active)
same,"activity change, negative = inhibition",[4],24.7%
same,Potency,[6],3.16 µM (active)
same,outcome,[7],inactive
same,Potency,[5],7.08 µM (active)
COc1cccc(-c2ccc3ncnc(NCc4ccc(OC)cc4OC)c3c2)c1,Potency,[1],> 11.4 µM
same,Potency,[3],2.51 µM (active)
same,"activity change, negative = inhibition",[4],-18.9%
same,Potency,[6],2.51 µM (active)
same,outcome,[7],inactive
COc1cccc(-c2ccc3ncnc(NCc4cnc(C)cn4)c3c2)c1,Potency,[1],> 11.4 µM
same,Potency,[3],2.51 µM (active)
same,"activity change, negative = inhibition",[4],27.1%
same,Potency,[8],inactive
same,Potency,[6],7.94 µM (active)
same,outcome,[7],inactive
same,Potency,[5],1.41 µM (active)
COc1ccc(Oc2ncc3nc(-c4ccc(F)cc4)c(=O)n(C[C@H]4CCCO4)c3n2)cc1,Potency,[1],> 11.4 µM
same,"activity change, negative = inhibition",[2],-23.4%
same,"activity change, negative = inhibition",[4],0.101%
same,Potency,[8],inactive
O=c1c(CCc2ccccc2)nc2cnc(N3CCNCC3)nc2n1-c1ccccc1,Potency,[1],> 11.4 µM
same,"activity change, negative = inhibition",[2],-11.6%
same,Potency,[3],15.8 µM (active)
same,"activity change, negative = inhibition",[4],6.64%
same,Potency,[8],inactive
COc1ccc2[nH]cc(CCNc3ncnc4ccc(-c5ccoc5)cc34)c2c1,Potency,[3],0.316 µM (active)
same,"activity change, negative = inhibition",[4],0.633%
same,Potency,[8],inactive
same,Potency,[6],3.98 µM (active)
same,outcome,[7],inactive
same,Potency,[9],7.94 µM (active)
same,Potency,[5],0.562 µM (active)

# Source: PubChem BioAssay (NCATS)
